Hit rate of the full screen: of about 39,000 compounds, about 3,300 (8.5%) were called active. What follows is part of a selection rich in actives, with near analogues and random picks from the rest.

This assay relates to HepG2. The assay is described as follows: cytotoxicity call (relative viability < 0.9). Particulars: 10 µM.
On to `CCC(CO)NCCNC(CC)CO.Cl.Cl` (stereo unspecified), for which the cytotoxicity call was “inactive”.

With `C[C@@H]1CN([C@@H](C)CO)S(=O)(=O)c2ccc(Br)cc2O[C@@H]1CN(C)C(=O)NC1CCCCC1`, the cytotoxicity call is “inactive”.

`C[C@@H]1CCCCO[C@H](CN(C)Cc2ccccc2)[C@H](C)CN([C@@H](C)CO)C(=O)c2cc(NC(=O)c3ccncc3)ccc2O1`: the cytotoxicity call is “inactive”.

Turning to `COc1ccc(CN(C)C[C@H]2Oc3c(NC(=O)c4cc(C)nn4C)cccc3C(=O)N([C@@H](C)CO)C[C@@H]2C)cc1`, the cytotoxicity call was “inactive”.

For `COc1ccc(NC(=O)Nc2ccc3c(c2)C(=O)N([C@H](C)CO)C[C@H](C)[C@@H](CN(C)S(=O)(=O)c2cccs2)OCCCC[C@H](C)O3)cc1`, the cytotoxicity call is “inactive”.

With `Cc1noc(C)c1S(=O)(=O)Nc1ccc2c(c1)CC(=O)N([C@H](C)CO)C[C@H](C)[C@H](CN(C)Cc1ccncc1)O2`, the cytotoxicity call was “inactive”.

With `COc1cc2c(cc1OC)-c1c(oc3cc4c(cc3c1=O)CCO4)CO2`, the cytotoxicity call was “inactive”.

On to `COc1ccc(S(=O)(=O)Nc2ccc3c(c2)C(=O)N([C@@H](C)CO)C[C@H](C)[C@@H](CN(C)S(=O)(=O)c2ccccc2)O3)cc1`, for which the cytotoxicity call was “inactive”.

`Cc1ccc(S(=O)(=O)Nc2ccc3c(c2)C(=O)N([C@H](C)CO)C[C@@H](C)[C@H](CN(C)C(=O)C2CCCCC2)OCCCC[C@@H](C)O3)cc1`: the cytotoxicity call is “inactive”.

As for `C[C@H]1CN([C@@H](C)CO)C(=O)CCCn2cc(nn2)CO[C@@H]1CN(C)S(=O)(=O)c1ccc(-n2cccn2)cc1`, the cytotoxicity call was “inactive”.

For `C[C@@H]1CCCCO[C@H](CN(C)C(=O)Nc2ccc(C(F)(F)F)cc2)[C@H](C)CN([C@@H](C)CO)C(=O)c2cc(NS(=O)(=O)c3cccs3)ccc2O1`, the cytotoxicity call was “inactive”.

For `CCC=CCC=CCC=CCC=CCC=CCCCC(=O)OCC` [OMEGA-3-ACID ESTERS (EPA shown) ], the cytotoxicity call was “inactive”.

With `O=C(C[C@H]1CC[C@H]2[C@@H](COC[C@@H](O)CN2S(=O)(=O)c2cccc(Cl)c2)O1)NCc1ccc2c(c1)OCO2`, the cytotoxicity call was “inactive”.

Take `COc1ccc(NC(=O)N(C)C[C@@H]2Oc3ccc(NS(=O)(=O)c4c(C)noc4C)cc3C(=O)N([C@@H](C)CO)C[C@@H]2C)cc1`: the cytotoxicity call is “active”.

Take `c1cc([C@@H]2CNCCN2)[nH]n1`: the cytotoxicity call is “inactive”.

With `C[C@H]1CCCCO[C@@H](CN(C)Cc2ccccc2)[C@@H](C)CN([C@@H](C)CO)C(=O)c2cc(NC(=O)Nc3cccc4ccccc34)ccc2O1`, the cytotoxicity call is “active”.

`Cn1cnc2c1c(=O)[nH]c(=O)n2C`: the cytotoxicity call was “inactive”.

For `NNC(=O)c1ccncc1.Nc1ccc(C(=O)O)c(O)c1`, the cytotoxicity call is “active”.

As to `C[C@@H]1CN([C@@H](C)CO)C(=O)c2c(c3ccccc3n2C)-c2ccccc2CO[C@H]1CN(C)S(=O)(=O)c1ccc(C(F)(F)F)cc1`, the cytotoxicity call is “inactive”.

Take `C[C@@H]1CCCCO[C@@H](CN(C)S(=O)(=O)c2ccc(Cl)cc2)[C@@H](C)CN([C@@H](C)CO)C(=O)c2cc(NC(=O)c3ccncc3)ccc2O1`: the cytotoxicity call is “inactive”.

Regarding `C=CCOC(=O)[C@H]1[C@@H]2C(=O)O[C@@H](c3ccccc3)[C@@H](c3ccccc3)N2[C@@H](c2ccc(OCCOC(=O)[C@H]3C[C@H]4C(=O)N[C@@H](Cc5ccccc5)C(=O)N4[C@H]3c3ccc(O)cc3)cc2)[C@]12C(=O)Nc1ccccc12`, the cytotoxicity call is “inactive”.

As to `C[C@@H]1CN([C@@H](C)CO)S(=O)(=O)c2ccc(C#CC(C)(C)O)cc2O[C@@H]1CN(C)C(=O)C1CCCCC1`, the cytotoxicity call was “inactive”.

With `Cc1ccc(C(=O)N(CCCN)[C@@H](c2oc3cc(Cl)ccc3c(=O)c2Cc2ccccc2)C(C)C)cc1`, the cytotoxicity call was “active”.

Consider `O=C(C[C@H]1C=C[C@@H](NC(=O)CN2CCOCC2)[C@H](CO)O1)NCc1cccc(F)c1`, for which the cytotoxicity call was “inactive”.

As for `COc1ccc2c3c([nH]c2c1)[C@H](CO)N(C[C@]13CCN(CC1)CC1CCCCC1)C(=O)Nc1cccc(c1)F`, the cytotoxicity call is “active”.

In the case of `C[C@@H]1CCCCO[C@@H](CN(C)C(=O)CCCN(C)C)[C@H](C)CN([C@@H](C)CO)C(=O)c2cc(N(C)C)ccc2O1`, the cytotoxicity call was “inactive”.

For the molecule `C[C@H]1CN([C@@H](C)CO)C(=O)c2cc(NC(=O)Nc3ccccc3)ccc2O[C@H]1CN(C)Cc1ccc(Cl)c(Cl)c1`, the cytotoxicity call was “active”.

Take `C[C@@H]1CCCCO[C@H](CN(C)C(=O)c2ccncc2)[C@H](C)CN([C@H](C)CO)C(=O)c2cc(NS(C)(=O)=O)ccc2O1`: the cytotoxicity call was “inactive”.

Take `C[C@@H](Oc1ccccc1Cl)c1nc2ccc(Cl)cc2[nH]1`: the cytotoxicity call is “inactive”.

Take `O=C(C[C@H]1C=C[C@@H](NC(=O)C2CC2)[C@@H](CO)O1)NCCCN1CCOCC1`: the cytotoxicity call was “inactive”.

As to `COc1ccc(CN(C)C[C@H]2OCCCC[C@@H](C)Oc3ccc(NS(=O)(=O)c4ccc(OC)cc4)cc3C(=O)N([C@@H](C)CO)C[C@H]2C)cc1`, the cytotoxicity call was “inactive”.

In the case of `C[C@@H]1CCCCO[C@H](CN(C)C(=O)C2CCCCC2)[C@@H](C)CN([C@@H](C)CO)C(=O)c2cc(NC(=O)CCC(F)(F)F)ccc2O1`, the cytotoxicity call was “inactive”.

With `O=C(O)c1ccc(CNc2cn[nH]c(=O)n2)cc1`, the cytotoxicity call is “inactive”.

With `C[C@H](CO)N1C[C@H](C)[C@H](CN(C)C(=O)Nc2cccc3ccccc23)OCCCC[C@H](C)Oc2ccc(NC(=O)NC3CCCCC3)cc2C1=O`, the cytotoxicity call was “active”.

Turning to `CC(CO)(CO)NS(=O)(=O)c1ccccc1`, the cytotoxicity call is “inactive”.

Turning to `C[C@H](CO)N1C[C@H](C)[C@H](CN(C)S(=O)(=O)c2ccc(F)cc2)Oc2ccc(NC(=O)Nc3ccc(C(F)(F)F)cc3)cc2C1=O`, the cytotoxicity call is “inactive”.

As for `C[C@H](NC(=O)C[C@H]1C[C@H]2c3cc(NC(=O)Nc4ccc(C(F)(F)F)cc4)ccc3O[C@H]2[C@@H](CO)O1)c1ccccc1`, the cytotoxicity call is “inactive”.

As for `Nc1nc(=O)c2ncn(COC(CO)CO)c2[nH]1`, the cytotoxicity call was “inactive”.

Regarding `C[C@H](CO)N1C[C@H](C)[C@H](CN(C)C(=O)Nc2ccc(C(F)(F)F)cc2)Oc2c(NC(=O)Nc3cccc4ccccc34)cccc2C1=O`, the cytotoxicity call is “inactive”.

The values are drawn from the antibiotic and cytotoxicity screens of Wong et al. (2023).
